The supplement of paper PMC12282887
± gives the standard deviation of the averaged measurements.

Legend:
Test in all cases: promoter activity interaction Z-score (Lux/OD deviation from empty-vector control); higher = stronger promoter induction by the compound
[1] = system: E. coli BW25113 acrABp lux reporter
Procedure, shortened: (§1)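 E. coli BW25113 (wild type or marA, soxS or rob deletion) carrying low-copy luxCDABE promoter reporters grew in 40 µl LB Lennox in 384-well plates at 37°C. Each compound was tested at four 1:2 dilutions in biological duplicates. OD600 and luminescence were read every 30 min for 12 h. Areas were taken over 0–8 h (wild type) or 1–9 h (mutants), and wells below 10% of median growth area were removed. The score is the Z-transformed residual of growth-normalised luminescence fitted against the empty-vector control.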

[2] = system: E. coli BW25113 micFp lux reporter
Procedure, shortened: as §1

[3] = system: E. coli BW25113 ompFp lux reporter
Procedure, shortened: as §1

[4] = system: E. coli BW25113 robp lux reporter
Procedure, shortened: as §1

[5] = system: E. coli BW25113 soxSp lux reporter
Procedure, shortened: as §1

[6] = system: E. coli BW25113 tolCp lux reporter
Procedure, shortened: as §1

[7] = 4.8 µg/ml, genetic background: wild type
[8] = 4.8 µg/ml, genetic background: ΔmarA
[9] = 4.8 µg/ml, genetic background: Δrob
[10] = 4.8 µg/ml, genetic background: ΔsoxS
[11] = 9.5 µg/ml, genetic background: wild type
[12] = 9.5 µg/ml, genetic background: ΔmarA
[13] = 9.5 µg/ml, genetic background: Δrob
[14] = 9.5 µg/ml, genetic background: ΔsoxS
[15] = 19 µg/ml, genetic background: wild type
[16] = 19 µg/ml, genetic background: ΔmarA
[17] = 19 µg/ml, genetic background: Δrob
[18] = 19 µg/ml, genetic background: ΔsoxS
[19] = 38.1 µg/ml, genetic background: wild type
[20] = 38.1 µg/ml, genetic background: ΔmarA
[21] = 38.1 µg/ml, genetic background: Δrob
[22] = 38.1 µg/ml, genetic background: ΔsoxS

## NC(N)=S [Thiourea]
[1]; [7]
  promoter activity interaction Z-score: -0.187 ± 0.18
[1]; [8]
  promoter activity interaction Z-score: -0.399 ± 0.26
[1]; [9]
  promoter activity interaction Z-score: -0.36 ± 0.23
[1]; [10]
  promoter activity interaction Z-score: -0.569 ± 0.35
[1]; [11]
  promoter activity interaction Z-score: -0.18 ± 0.14
[1]; [12]
  promoter activity interaction Z-score: 0.241 ± 0.33
[1]; [13]
  promoter activity interaction Z-score: 0.0155 ± 0.17
[1]; [14]
  promoter activity interaction Z-score: -0.239 ± 0.4
[1]; [15]
  promoter activity interaction Z-score: -0.0387 ± 0.081
[1]; [16]
  promoter activity interaction Z-score: -0.48 ± 0.68
[1]; [17]
  promoter activity interaction Z-score: -0.186 ± 0.13
[1]; [18]
  promoter activity interaction Z-score: -0.351 ± 0.079
[1]; [19]
  promoter activity interaction Z-score: -0.113 ± 0.22
[1]; [20]
  promoter activity interaction Z-score: -0.12 ± 0.22
[1]; [21]
  promoter activity interaction Z-score: 0.24 ± 0.064
[1]; [22]
  promoter activity interaction Z-score: -0.0892 ± 0.19
[2]; [7]
  promoter activity interaction Z-score: -0.235 ± 0.23
[2]; [8]
  promoter activity interaction Z-score: -0.0756 ± 0.059
[2]; [9]
  promoter activity interaction Z-score: -0.0669 ± 0.076
[2]; [10]
  promoter activity interaction Z-score: -0.189 ± 0.15
[2]; [11]
  promoter activity interaction Z-score: 0.261 ± 0.46
[2]; [12]
  promoter activity interaction Z-score: -0.0468 ± 0.13
[2]; [13]
  promoter activity interaction Z-score: -0.0323 ± 0.16
[2]; [14]
  promoter activity interaction Z-score: 0.0238 ± 0.19
[2]; [15]
  promoter activity interaction Z-score: -0.293 ± 0.083
[2]; [16]
  promoter activity interaction Z-score: -0.144 ± 0.073
[2]; [17]
  promoter activity interaction Z-score: -0.0798 ± 0.19
[2]; [18]
  promoter activity interaction Z-score: -0.203 ± 0.18
[2]; [19]
  promoter activity interaction Z-score: -0.442 ± 0.33
[2]; [20]
  promoter activity interaction Z-score: -0.164 ± 0.059
[2]; [21]
  promoter activity interaction Z-score: -0.0862 ± 0.063
[2]; [22]
  promoter activity interaction Z-score: -0.341 ± 0.12
[3]; [7]
  promoter activity interaction Z-score: 0.0411 ± 0.63
[3]; [8]
  promoter activity interaction Z-score: 0.273 ± 0.023
[3]; [9]
  promoter activity interaction Z-score: 0.0473 ± 0.84
[3]; [10]
  promoter activity interaction Z-score: -0.209 ± 0.4
[3]; [11]
  promoter activity interaction Z-score: 0.331 ± 0.68
[3]; [12]
  promoter activity interaction Z-score: 0.292 ± 0.32
[3]; [13]
  promoter activity interaction Z-score: 0.271 ± 0.042
[3]; [14]
  promoter activity interaction Z-score: -0.0695 ± 0.25
[3]; [15]
  promoter activity interaction Z-score: 0.307 ± 0.13
[3]; [16]
  promoter activity interaction Z-score: 0.189 ± 0.15
[3]; [17]
  promoter activity interaction Z-score: -0.133 ± 0.22
[3]; [18]
  promoter activity interaction Z-score: -0.0487 ± 0.067
[3]; [19]
  promoter activity interaction Z-score: 0.484 ± 0.11
[3]; [20]
  promoter activity interaction Z-score: 0.567 ± 0.37
[3]; [21]
  promoter activity interaction Z-score: 0.804 ± 0.41
[3]; [22]
  promoter activity interaction Z-score: 0.352 ± 0.25
[4]; [7]
  promoter activity interaction Z-score: 0.198 ± 0.54
[4]; [8]
  promoter activity interaction Z-score: -0.278 ± 0.4
[4]; [9]
  promoter activity interaction Z-score: -0.498 ± 0.88
[4]; [10]
  promoter activity interaction Z-score: -0.368 ± 0.72
[4]; [11]
  promoter activity interaction Z-score: 0.517 ± 0.91
[4]; [12]
  promoter activity interaction Z-score: 0.53 ± 0.53
[4]; [13]
  promoter activity interaction Z-score: -0.0465 ± 0.47
[4]; [14]
  promoter activity interaction Z-score: -0.206 ± 0.084
[4]; [15]
  promoter activity interaction Z-score: 0.0253 ± 0.099
[4]; [16]
  promoter activity interaction Z-score: -0.564 ± 0.03
[4]; [17]
  promoter activity interaction Z-score: -0.172 ± 0.36
[4]; [18]
  promoter activity interaction Z-score: -0.633 ± 0.39
[4]; [19]
  promoter activity interaction Z-score: 0.15 ± 0.3
[4]; [20]
  promoter activity interaction Z-score: -0.571 ± 0.48
[4]; [21]
  promoter activity interaction Z-score: 0.0676 ± 0.18
[4]; [22]
  promoter activity interaction Z-score: -0.509 ± 0.51
[5]; [7]
  promoter activity interaction Z-score: -0.265 ± 0.12
[5]; [8]
  promoter activity interaction Z-score: -0.27 ± 0.0046
[5]; [9]
  promoter activity interaction Z-score: -0.311 ± 0.21
[5]; [10]
  promoter activity interaction Z-score: -0.36 ± 0.21
[5]; [11]
  promoter activity interaction Z-score: -0.21 ± 0.083
[5]; [12]
  promoter activity interaction Z-score: -0.161 ± 0.02
[5]; [13]
  promoter activity interaction Z-score: -0.36 ± 0.053
[5]; [14]
  promoter activity interaction Z-score: -0.318 ± 0.36
[5]; [15]
  promoter activity interaction Z-score: -0.205 ± 0.22
[5]; [16]
  promoter activity interaction Z-score: -0.41 ± 0.026
[5]; [17]
  promoter activity interaction Z-score: -0.292 ± 0.098
[5]; [18]
  promoter activity interaction Z-score: -0.397 ± 0.33
[5]; [19]
  promoter activity interaction Z-score: -0.492 ± 0.0079
[5]; [20]
  promoter activity interaction Z-score: -0.464 ± 0.087
[5]; [21]
  promoter activity interaction Z-score: -0.389 ± 0.024
[5]; [22]
  promoter activity interaction Z-score: -0.476 ± 0.5
[6]; [7]
  promoter activity interaction Z-score: -0.648 ± 0.31
[6]; [8]
  promoter activity interaction Z-score: -0.358 ± 0.66
[6]; [9]
  promoter activity interaction Z-score: 0.771 ± 0.35
[6]; [10]
  promoter activity interaction Z-score: -0.943 ± 0.29
[6]; [11]
  promoter activity interaction Z-score: -0.618 ± 1.8
[6]; [12]
  promoter activity interaction Z-score: 0.4 ± 0.71
[6]; [13]
  promoter activity interaction Z-score: 0.609 ± 0.4
[6]; [14]
  promoter activity interaction Z-score: -0.368 ± 0.54
[6]; [15]
  promoter activity interaction Z-score: -0.0827 ± 0.073
[6]; [16]
  promoter activity interaction Z-score: -0.203 ± 0.14
[6]; [17]
  promoter activity interaction Z-score: -0.414 ± 0.69
[6]; [18]
  promoter activity interaction Z-score: 0.14 ± 0.66
[6]; [19]
  promoter activity interaction Z-score: 0.133 ± 0.26
[6]; [20]
  promoter activity interaction Z-score: -0.216 ± 0.12
[6]; [21]
  promoter activity interaction Z-score: 0.188 ± 0.21
[6]; [22]
  promoter activity interaction Z-score: -0.969 ± 1.2
